High-throughput results from PubChem.
697 NFkB inh – inhibitors of the PMA/ionomycin-induced NF-kB reporter in 697 B cells; 697 B-cell NF-kB luciferase reporter, 16 h; inhibition, % at 4 µM; 330,000 tested, 0.33% active; AID 435022; in the data active = inhibition above about 35%
Gli-Sufu antag – blocks Gli-Sufu signaling in a luciferase reporter | inhibition, % at 5 µM | Sufu-KO-LIGHT fibroblasts, Gli luciferase reporter luminescence | AID 588413 | 340,000 tested, 0.74% active;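 active = inhibition above about 55%, limit read from the data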;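 note: 0% = DMSO-treated cells and 100% = wells with medium but no cells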
Mdm2-MdmX inh – disrupts the human Mdm2-MdmX interaction | O15151+Q00987 | SaOS-2 split-luciferase Mdm2/MdmX complementation, luminescence | inhibition, % at 8 µM | 330,000 tested, 3% active | AID 485346;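 active = inhibition of at least 50% at 8 µM in the primary screen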
Shn3 inh set2 – inhibitors of Schnurri-3 3'UTR reporter in osteoblasts. Clone20 osteoblast Shn3 3'UTR firefly luciferase, 24 h. inhibition, % at 12.5 µM. 360,000 tested, 0.52% active. AID 588674;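 active = mean inhibition of at least 75% with every replicate also reaching 75%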;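 note: 0% = median of neutral control wells and 100% = pilot-screen positive control compound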
Jurkat NFkB inh – lowers PMA/ionomycin-induced NF-kB signal in Jurkat cells | 330,000 tested, 0.53% active | PMA/ionomycin-induced NF-kB luciferase reporter, luminescence | AID 435003 | inhibition, % at 4 µM; in the data active = inhibition above about 50%
Jurkat NFkB conf – inhibitors of the PMA/ionomycin-induced NF-kB reporter in Jurkat cells, retest | inhibition, % at 4 µM | shares compounds with Jurkat NFkB inh | AID 435020 | 2,700 tested, 27% active | Jurkat NF-kB luciferase, 16 h;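 active = inhibition reaching about 45% at 4 µM in either replicate, limit read from the data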;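 note: plate controls were PMA/ionomycin stimulated DMSO wells for no effect and unstimulated DMSO wells for full effect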
Numbers without * were called inactive. Compounds with a hit are over-represented: about 3.8% of the library has one in this group of screens.

Cn1c(-c2ccccc2)c(C#Cc2ccc(N)cc2)c2ccccc21 was read as 697 NFkB inh 4, Gli-Sufu antag 8, Mdm2-MdmX inh 17, Shn3 inh set2 -6 and Jurkat NFkB inh -4.
For O=C(O)c1c2c(nc3ccccc13)/C(=C/c1ccc(OC(F)F)cc1)CCC2 the results were 697 NFkB inh -47, Gli-Sufu antag -22, Mdm2-MdmX inh -9, Shn3 inh set2 -28 and Jurkat NFkB inh -2.
Screening CC(C)c1onc(C(=O)N2CCN(c3ccc(F)cc3)CC2)c1[N+](=O)[O-] returned 697 NFkB inh 5, Gli-Sufu antag -1, Mdm2-MdmX inh 3, Shn3 inh set2 31 and Jurkat NFkB inh 7.
COc1ccc(-n2nc3c(c2NC(=O)COc2ccccc2OC)CS(=O)(=O)C3)cc1 was read as Shn3 inh set2 -19.
`COC(=O)c1cc(Cl)c(NC(=O)/C=C/c2ccc(OC)cc2)cc1OC` gave 697 NFkB inh -43, Gli-Sufu antag -5, Mdm2-MdmX inh 49, Shn3 inh set2 -27, Jurkat NFkB inh 51* and Jurkat NFkB conf 20.
`Cc1ccc(NC(=S)N(CCN(C)C)Cc2cccs2)cc1` gave 697 NFkB inh -10, Gli-Sufu antag 9, Mdm2-MdmX inh 12, Shn3 inh set2 69 and Jurkat NFkB inh 17.
For COc1ccc(C(=O)Nc2ccc([N+](=O)[O-])cn2)c(OC)c1 the results were 697 NFkB inh -223, Gli-Sufu antag -77, Mdm2-MdmX inh -98, Shn3 inh set2 -10, Jurkat NFkB inh -167 and Jurkat NFkB conf -95.
For CC1CCCN(C(=O)COc2ccc(Nc3ccccc3)cc2)C1 (centres undefined) the results were 697 NFkB inh -6, Gli-Sufu antag 3, Mdm2-MdmX inh 1, Shn3 inh set2 5 and Jurkat NFkB inh 4.
Cc1ccc(/C=N\NC(=O)COc2ccc(C)cc2[N+](=O)[O-])cc1 was read as 697 NFkB inh 13, Gli-Sufu antag -12, Mdm2-MdmX inh -15, Shn3 inh set2 -9 and Jurkat NFkB inh 0.
For COc1cccc(-c2cnc(C(O)c3cc(C)ccc3C)[nH]2)c1 (centres undefined) the results were Shn3 inh set2 -9.
N#C/C(=N\Nc1ccc(F)cc1)C(=N)N1CCCCCC1 was read as 697 NFkB inh -181, Gli-Sufu antag -85, Mdm2-MdmX inh -187, Shn3 inh set2 -49, Jurkat NFkB inh -194 and Jurkat NFkB conf -55.
CC(=NNC(=S)N1CCN(c2ccccn2)CC1)c1ccccn1 was read as Gli-Sufu antag 9 and Shn3 inh set2 4.
Screening C=CCn1c(=N)n(CC(=O)c2ccc(OC)cc2)c2ccccc21 returned 697 NFkB inh -6, Gli-Sufu antag 0, Mdm2-MdmX inh 14, Shn3 inh set2 1 and Jurkat NFkB inh 3.
Screening Cc1ccc(C(=O)Nc2ncc(Cc3ccc(SC(F)F)cc3)s2)cc1 returned 697 NFkB inh -78, Gli-Sufu antag 37, Mdm2-MdmX inh 39, Shn3 inh set2 -31, Jurkat NFkB inh 64* and Jurkat NFkB conf 48*.
O=C(/C=C/c1ccc(Cl)cc1Cl)N1CCc2ccccc21 was read as 697 NFkB inh -195, Gli-Sufu antag -94, Mdm2-MdmX inh -148, Shn3 inh set2 -62, Jurkat NFkB inh -155 and Jurkat NFkB conf -88.
`O=C(NNc1nc(N2CCOCC2)nc(N2CCOCC2)n1)Nc1ccc(Cl)cc1` gave 697 NFkB inh -4, Mdm2-MdmX inh 8 and Jurkat NFkB inh 2.
COc1c(Br)cc(Br)cc1/C=N/NC(=O)c1cccnc1 was read as 697 NFkB inh -1, Gli-Sufu antag 3, Mdm2-MdmX inh 39, Shn3 inh set2 -1 and Jurkat NFkB inh 17.
For CCOc1ccc(-c2cn3ccccc3n2)cc1 the results were 697 NFkB inh -197, Gli-Sufu antag -79, Mdm2-MdmX inh -135, Shn3 inh set2 0, Jurkat NFkB inh -153 and Jurkat NFkB conf -62.
Screening CC(=O)c1ccc2oc3ccccc3c(=O)c2c1 returned 697 NFkB inh -38, Gli-Sufu antag -20, Mdm2-MdmX inh -43, Shn3 inh set2 -7 and Jurkat NFkB inh -37.
